Reference: PubChem BioAssay (NCATS)
Several values for one entry are separate records, joined by “and”; a condition that tells them apart may be missing. Equal entries are not always repeated. Results filed as inconclusive are left out. The source holds several records for some structures; these can differ, active in one and inactive in another. Activity calls are given as the source filed them. Unless noted, calls come from the whole dose curve; as a rule, active = well fitted curve in the direction sought with a large enough effect; inconclusive = small, poorly fitted or top-dose-only effect, or another doubt; inactive = no such curve, though single readings can be large; an effect the other way counts as inactive or inconclusive. Peptide text beside a SMILES is read from it.

Experiments:
Tov112D = experiment: Primary qHTS to identify gynecologic anti-cancer compounds using libraries of approved drugs and bioactive compounds (AID 1345084); details: Gynecologic cancer cell panel viability, ATPlite luminescence, 48 h; series mostly up to 57.5 µM; note: nearly all actives have a fitted effect of over 55% in size; note: potency is the fitted concentration of half-maximal effect
Outline: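 Cells, 1,000 per well, plated 16 h, then exposed 48 h at 37 C to compounds. Viability by ATPlite luminescence after 15 min at room temperature.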

astro = experiment: Drug repurposing screens with cells derived from glioblastoma tumor samples (AID 1345199); details: viability, ATP luminescence, 48 h; series mostly up to 45.9 µM; note: nearly all actives have a fitted effect of over 40% in size; note: potency is the fitted concentration of half-maximal effect; for activity, negative = cell killing: % is set by controls: 0 for no effect and ±100 for the full control effect
Outline: (§1)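 Primary testing used CD133+ neurospheres from four GBM patients, seven concentrations, 48 h exposure and ATP-based viability; confirmation added three slower-growing patient lines.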

[1] = as above; details: GBM patient neurospheres viability, ATP luminescence, 48 h
Outline: as §1

[2] = biological target: Nuclear receptor subfamily 1 group I member 2 (Rattus norvegicus) (UniProt Q9R1A7); experiment: qHTS assay for small molecule activators of the rat pregnane X receptor (rPXR) signaling pathway (AID 651751; call rule not given here; note: 0% is about no effect); details: rPXR reporter cells, luciferase (One-Glo), 24 h
[3] = qHTS assay for small molecule activators of the human pregnane X receptor (PXR) signaling pathway (AID 720659; call rule not given here; note: 0% is about no effect)
[4] = qHTS assay to identify inhibitors of the type 1 interferon - major histocompatibility complex class I in skeletal muscle: Counter screen cell viability and HiBit confirmation (AID 1347412); details: iHSKM muscle cells + IFN-b, HiBiT or CellTiter-Glo, 24 h; note: nearly all actives have a fitted effect of over 60% in size; note: potency is the fitted concentration of half-maximal effect; for activity change, negative = inhibition: % is set by controls: 0 for no effect and ±100 for the full control effect
Outline: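 CRISPR HLA-B*08:01-HiBit immortalized human myoblasts (C25cl48) stimulated with 4 ng/ml IFN-beta and compounds (12-point 1:3, top 46 uM final) for 24 h at 37 C. Duplicate plates read by HiBit lytic luminescence or CellTiter Glo ATP.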

[5] = at 45.9 µM (top of the series), tumour line B
[6] = at 45.9 µM (top of the series), tumour line D
[7] = at 46.1 µM (top of the series), tumour line C
[8] = at 20 µM (top of the series), tumour line C
[9] = at 21.2 µM (top of the series), tumour line B
[10] = at 21.2 µM (top of the series), tumour line D
[11] = at 21.3 µM (top of the series), tumour line A
[12] = at 46 µM (top of the series), tumour line A

Chain of Nuclear receptor subfamily 1 group I member 2 (Rattus norvegicus) (Q9R1A7 whole entry, looked up): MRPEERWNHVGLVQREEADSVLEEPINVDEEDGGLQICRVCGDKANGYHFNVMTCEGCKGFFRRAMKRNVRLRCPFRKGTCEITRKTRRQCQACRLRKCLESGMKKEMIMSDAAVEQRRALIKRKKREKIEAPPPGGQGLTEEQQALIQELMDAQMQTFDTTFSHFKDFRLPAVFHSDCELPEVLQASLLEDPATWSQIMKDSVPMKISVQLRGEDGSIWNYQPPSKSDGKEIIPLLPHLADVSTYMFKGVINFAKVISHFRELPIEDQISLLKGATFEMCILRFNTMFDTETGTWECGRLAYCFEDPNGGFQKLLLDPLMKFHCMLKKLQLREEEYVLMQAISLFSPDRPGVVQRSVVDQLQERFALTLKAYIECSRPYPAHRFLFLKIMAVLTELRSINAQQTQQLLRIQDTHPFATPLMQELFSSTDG

CCN(CC)CCOc1ccc(Cc2ccccc2)cc1
Potency (Tov112D): inactive
Potency (astro): 22.4 µM (active)

NS(=O)(=O)c1cc(C(=O)O)c(NCc2ccco2)cc1Cl
Potency (Tov112D): inactive
activity, negative = cell killing [1, 5]: -8.22% (inactive)
activity, negative = cell killing [1, 6]: -18.4% (inactive)
activity, negative = cell killing [1, 7]: 5.25% (inactive)
Potency (astro): inactive
max response [2]: 7.06% (inactive) and 0.0174% (inactive)
outcome [3]: inactive

Cc1c(C(=O)NN2CCCCC2)nn(-c2ccc(Cl)cc2Cl)c1-c1ccc(Cl)cc1
Potency (Tov112D): inactive
activity, negative = cell killing [1, 7]: -11.3% (inactive)
Potency ([1]; tumour line A): 5.01 µM (active)
Potency (astro): 35.5 µM (active)

Cc1cccc(CN2CCN(C(c3ccccc3)c3ccc(Cl)cc3)CC2)c1 (configuration not stated)
Potency (Tov112D): inactive
activity, negative = cell killing [1, 8]: -7.92% (inactive)
Potency ([1]; tumour line A): 5.62 µM (active)
Potency (astro): inactive

CCOC(=O)c1c(C)n(C)c2ccc(O)cc12
Potency (Tov112D): inactive
activity, negative = cell killing [1, 5]: -14.1% (inactive)
activity, negative = cell killing [1, 6]: -23.4% (inactive)
Potency (astro): inactive

Oc1ccc(OCc2ccccc2)cc1
Potency (Tov112D): inactive
Potency (astro): inactive

CCCc1cc(=O)[nH]c(=S)[nH]1
Potency (Tov112D): inactive
activity, negative = cell killing [1, 5]: -8.42% (inactive)
activity, negative = cell killing [1, 6]: -9.52% (inactive)
activity, negative = cell killing [1, 7]: -10.7% (inactive)
Potency (astro): inactive
max response [2]: -3.12% (inactive) and -0.189% (inactive)
outcome [3]: inactive

Cc1cc2cc3c(C)cc(=O)oc3c(C)c2o1
Potency (Tov112D): inactive
activity, negative = cell killing [1, 8]: -6.21% (inactive)
activity, negative = cell killing [1, 9]: -13.8% (inactive)
activity, negative = cell killing [1, 10]: -30.4% (inactive)
Potency (astro): inactive

S=c1nc[nH]c2nc[nH]c12
Potency (Tov112D): 8.91 µM (active)
activity, negative = cell killing [1, 7]: -28% (inactive)
Potency ([1]; tumour line A): 5.01 µM (active)
Potency (astro): inactive

CC(C)C[C@H](NC(=O)[C@H](Cc1ccccc1)NC(=O)c1cnccn1)B(O)O
Potency (Tov112D): 2 µM (active) and 2.24 µM (active)
Potency (astro): 501 nM (active) and 316 nM (active)
Potency ([4]; HiBiT): 31.3 nM (active)

N=C(N=C(N)N)N1CCOCC1
Potency (Tov112D): inactive
activity, negative = cell killing [1, 9]: 4.28% (inactive)
activity, negative = cell killing [1, 11]: -14.6% (inactive)
Potency (astro): inactive

O=C(NOCC1CC1)c1ccc(F)c(F)c1Nc1ccc(I)cc1Cl
Potency (Tov112D): 28.2 µM (active) and inactive
Potency (astro): 2.51 µM (active)

CC(=O)N1CCN(c2ccc(OC[C@H]3CO[C@](Cn4ccnc4)(c4ccc(Cl)cc4Cl)O3)cc2)CC1
Potency (astro): inactive
max response [2]: -5.89% (inactive)
outcome [3]: inactive

O=c1oc2cc(O)ccc2s1
activity, negative = cell killing [1, 5]: -24% (inactive)
Potency ([1]; tumour line C): 23.1 µM (active)
Potency (astro): inactive

O=P(O)(O)C(O)(Cn1ccnc1)P(=O)(O)O
activity, negative = cell killing [1, 5]: -3.43% (inactive)
activity, negative = cell killing [1, 6]: -0.668% (inactive)
activity, negative = cell killing [1, 12]: -16.2% (inactive)
activity, negative = cell killing [1, 7]: -7.84% (inactive)
Potency (astro): inactive

O=C1c2ccccc2-c2n[nH]c3cccc1c23
activity, negative = cell killing [1, 7]: -13.2% (inactive)
Potency ([1]; tumour line D): 12.6 µM (active)
Potency (astro): 10 µM (active)

COC(=O)[C@H](Cc1ccccc1)NC(=O)[C@@H](N)CC(=O)O (H-Asp-Phe-OMe)
Potency (Tov112D): inactive
Potency (astro): inactive
max response [2]: -0.463% (inactive) and 3.11% (inactive)

C[C@]12CCC(=O)C=C1CC[C@@H]1[C@H]2[C@@H](O)C[C@@]2(C)[C@H]1CC[C@]2(O)C(=O)CO
activity, negative = cell killing [1, 5]: -8.77% (inactive)
activity, negative = cell killing [1, 6]: -14.8% (inactive)
activity, negative = cell killing [1, 12]: -3.08% (inactive)
activity, negative = cell killing [1, 7]: 14.8% (inactive)
Potency (astro): inactive

CNC[C@@H](O)[C@@H](O)[C@H](O)[C@H](O)CO
activity, negative = cell killing [1, 5]: 0.477% (inactive)
activity, negative = cell killing [1, 6]: -17.4% (inactive)
activity, negative = cell killing [1, 7]: -4.13% (inactive)
Potency (astro): inactive

CCOc1cc(CC(=O)N[C@@H](CC(C)C)c2ccccc2N2CCCCC2)ccc1C(=O)O
activity, negative = cell killing [1, 8]: -12% (inactive)
activity, negative = cell killing [1, 9]: -4.95% (inactive)
activity, negative = cell killing [1, 10]: -25.3% (inactive)
activity, negative = cell killing [1, 11]: -13.6% (inactive)
Potency (astro): inactive

Cc1cc(O)c2c(c1)C(=O)c1cc(O)cc(O)c1C2=O
max response [2]: 1.52% (inactive) and -0.614% (inactive)

CCCOc1ccc2nc(NC(=O)OC)[nH]c2c1
Potency (Tov112D): 0.316 µM (active)
activity change, negative = inhibition ([4]; Viability, at 45.9 µM (top of the series)): -24.3% (inactive)

CC(C)(S)[C@@H](N)C(=O)O
Potency (astro): inactive

CCN(CC)CCOc1ccc(Nc2ncc3cc(-c4c(Cl)cccc4Cl)c(=O)n(C)c3n2)cc1
Potency ([4]; HiBiT): 557 nM (active) and 883 nM (active)
Potency ([4]; Viability): 12.5 µM (active) and 2.79 µM (active)

O=C(CS(=O)Cc1ccco1)NCC=CCOc1cc(CN2CCCCC2)ccn1 (configuration not stated)
activity, negative = cell killing [1, 5]: -14.1% (inactive)
activity, negative = cell killing [1, 6]: -2.16% (inactive)
activity, negative = cell killing [1, 7]: -28% (inactive)
Potency ([1]; tumour line A): 25.1 µM (active)
Potency (astro): inactive

CN(C)CCc1c[nH]c2ccc(Cn3cncn3)cc12
activity, negative = cell killing [1, 5]: -9.89% (inactive)
activity, negative = cell killing [1, 6]: -20.8% (inactive)
activity, negative = cell killing [1, 7]: -16% (inactive)
Potency (astro): inactive

CC1(C)NC(=O)N(c2ccc([N+](=O)[O-])c(C(F)(F)F)c2)C1=O
Potency (Tov112D): inactive
max response [2]: -9.05% (inactive)
outcome [3]: inactive
